According to PubChem BioAssay (NCI):
This is part of a sample that, as a whole, favours compounds with a hit. Of some 83,000 tested, about 20% had one in any assay.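 Note: values are percent growth. 100 is the growth of untreated cells, values between 100 and 0 indicate rising inhibition; between -100 and 0 indicates cell death.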 Calls of active or inactive are those of the source. Rule for the calls: active = growth percent below 10; inactive = the rest.

Assays:
Assay in all cases: NCI-60 one-dose screen, 48 h (100 = growth as untreated, 0 = no growth, -100 = all killed)
Settings in all cases: 10 µM unless noted
HCT-15 colon = tested on: HCT-15 colon
HT29 colon = tested on: HT29 colon
SNB-75 CNS = tested on: SNB-75 CNS
SNB-19 CNS = tested on: SNB-19 CNS
U251 CNS = tested on: U251 CNS
PC-3 prostate = tested on: PC-3 prostate
SK-MEL-5 melanoma = tested on: SK-MEL-5 melanoma
UACC-62 melanoma = tested on: UACC-62 melanoma
SK-MEL-28 melanoma = tested on: SK-MEL-28 melanoma
SK-MEL-2 melanoma = tested on: SK-MEL-2 melanoma
EKVX NSCLC = tested on: EKVX NSCLC
SN12C renal = tested on: SN12C renal
UO-31 renal = tested on: UO-31 renal
TK-10 renal = tested on: TK-10 renal
ACHN renal = tested on: ACHN renal
CAKI-1 renal = tested on: CAKI-1 renal
A498 renal = tested on: A498 renal
CCRF-CEM leukemia = tested on: CCRF-CEM leukemia
MOLT-4 leukemia = tested on: MOLT-4 leukemia
LOX IMVI melanoma = tested on: LOX IMVI melanoma

Measured: growth

O=C1/C(=C/c2ccccc2[N+](=O)[O-])COc2ccc(O)cc21
active: HCT-15 colon -8.7% | HT29 colon -20.8% | U251 CNS 7.41% | PC-3 prostate 4.19% | UACC-62 melanoma 2.16% | SK-MEL-28 melanoma -5.79% | SN12C renal -17.2% | UO-31 renal -68.7% | ACHN renal -13.5% | CAKI-1 renal -15.3% | CCRF-CEM leukemia 0.864% | MOLT-4 leukemia 4.74%
inactive: SNB-75 CNS 43.2% | SNB-19 CNS 62.7% | SK-MEL-5 melanoma 59.1% | SK-MEL-2 melanoma 57.1% | EKVX NSCLC 54.7% | TK-10 renal 27.4% | A498 renal 85.8%

CCCCCSB(SCCCCC)c1ccccc1
inactive: HCT-15 colon 96.8% | HT29 colon 96.4% | SNB-75 CNS 78.7% | SNB-19 CNS 96.6% | U251 CNS 99.7% | PC-3 prostate 97.2% | SK-MEL-5 melanoma 105% | UACC-62 melanoma 105% | SK-MEL-28 melanoma 110% | SK-MEL-2 melanoma 102% | EKVX NSCLC 106% | SN12C renal 106% | UO-31 renal 81.3% | TK-10 renal 101% | ACHN renal 105% | CAKI-1 renal 96% | A498 renal 95.4% | CCRF-CEM leukemia 97.4% | MOLT-4 leukemia 96.4%

COC(=O)C1=C(C(=O)Nc2cccnc2)C2OC1(C(Cc1ccccc1)Oc1ccccc1)C1OC21 (stereo not given)
inactive: HCT-15 colon 14.4% | HT29 colon 59.1% | SNB-75 CNS 88.7% | SNB-19 CNS 102% | U251 CNS 101% | PC-3 prostate 69.6% | SK-MEL-5 melanoma 107% | UACC-62 melanoma 69.7% | SK-MEL-2 melanoma 93.5% | EKVX NSCLC 101% | SN12C renal 48.5% | CAKI-1 renal 57.4% | A498 renal 121%
active: SK-MEL-28 melanoma -75.4% | UO-31 renal -99.3% | TK-10 renal -8.69% | ACHN renal -99.2% | CCRF-CEM leukemia -23% | MOLT-4 leukemia -31.5%

COc1ccc(C2C3=C(COC3=O)N(CCO)c3cc4c(cc32)OCCO4)cc1OC (stereo not given)
inactive: HCT-15 colon 31.3% | SNB-19 CNS 37.4% | U251 CNS 26.4% | PC-3 prostate 23.8% | SK-MEL-5 melanoma 21% | UACC-62 melanoma 18.1% | LOX IMVI melanoma 42.1% | SK-MEL-2 melanoma 55.3% | EKVX NSCLC 56.5% | SN12C renal 42% | UO-31 renal 66.2% | TK-10 renal 65.1% | ACHN renal 42.2% | CAKI-1 renal 49.5% | CCRF-CEM leukemia 21.1% | MOLT-4 leukemia 55.3%
active: HT29 colon 4.76% | SNB-75 CNS -8.37% | A498 renal -5.71%

COc1ccc(Cn2cc(C(=O)N=Nc3c(O)[nH]c4c(Cl)cccc34)nn2)cc1
inactive: HCT-15 colon 107% | HT29 colon 97% | SNB-75 CNS 82.1% | SNB-19 CNS 93.6% | U251 CNS 102% | PC-3 prostate 96.7% | SK-MEL-5 melanoma 101% | UACC-62 melanoma 102% | SK-MEL-28 melanoma 115% | SK-MEL-2 melanoma 93.2% | EKVX NSCLC 102% | SN12C renal 95.8% | UO-31 renal 93.5% | TK-10 renal 106% | ACHN renal 111% | CAKI-1 renal 94.4% | A498 renal 93.8% | CCRF-CEM leukemia 106% | MOLT-4 leukemia 84.8%

Cc1nc2ccccc2c(/C=C/c2ccc(C(F)(F)F)cc2)c1C(=O)/C=C/c1ccccc1
active: HCT-15 colon -49.4% | HT29 colon -29.2% | SNB-19 CNS -66.5% | U251 CNS -84.1% | SK-MEL-5 melanoma -79% | UACC-62 melanoma -39.8% | LOX IMVI melanoma -92.2% | SK-MEL-2 melanoma -43.6% | EKVX NSCLC 8.76% | SN12C renal -25.9% | UO-31 renal -96.1% | TK-10 renal 7.75% | ACHN renal -54.6% | CAKI-1 renal 0.887% | A498 renal -31.4% | CCRF-CEM leukemia 5.84% | MOLT-4 leukemia 4.86%
inactive: SNB-75 CNS 31.3% | PC-3 prostate 12%

CC(=O)N/C(=C1/OC(C(O)C(O)C(O)CO)CN1C)[P+](c1ccccc1)(c1ccccc1)c1ccccc1 (stereo not given)
inactive: HCT-15 colon 98.5% | HT29 colon 115% | SNB-75 CNS 75.3% | SNB-19 CNS 91.2% | U251 CNS 98% | PC-3 prostate 98.2% | SK-MEL-5 melanoma 95.5% | UACC-62 melanoma 98.6% | LOX IMVI melanoma 98.2% | SK-MEL-2 melanoma 99.5% | EKVX NSCLC 90.3% | SN12C renal 96.2% | UO-31 renal 79.4% | TK-10 renal 104% | ACHN renal 100% | CAKI-1 renal 90.6% | A498 renal 120% | CCRF-CEM leukemia 97.1% | MOLT-4 leukemia 102%

COc1cc(-c2nc3ccc(C)cc3[nH]2)ccc1OCC(=O)N=Nc1c(O)[nH]c2ccc(Cl)cc12
inactive: HCT-15 colon 58.8% | PC-3 prostate 11.1% | SK-MEL-5 melanoma 56% | UACC-62 melanoma 19.9% | SK-MEL-2 melanoma 13% | EKVX NSCLC 50.7% | UO-31 renal 86.3% | ACHN renal 31.4% | A498 renal 82.2%
active: HT29 colon -27.6% | SNB-75 CNS -42.1% | SNB-19 CNS 3.43% | U251 CNS -41.6% | LOX IMVI melanoma -96.8% | SN12C renal -56.4% | CCRF-CEM leukemia -39.1% | MOLT-4 leukemia -17.9%
